Compound activity as filed in PubChem BioAssay.
Rows were chosen to be rich in hits. Some 28% of all compounds tested hit in one or more screens of this group.
CYP2C19 act = human CYP2C19 activators, primary screen, biochemical, luminescence | Cytochrome P450 2C19 (Homo sapiens), P33261 | recombinant CYP2C19, luciferin-H EGE luminescence; stronger effect = higher value; 0 = fully inhibited enzyme, 1 = untreated enzyme | activation factor at 5 µM | 96,000 tested, under 10 active;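 active = activation factor of at least 2 at 5 µM in the primary screen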
CYP2C9 act = human CYP2C9 activators, primary screen, biochemical, luminescence | recombinant CYP2C9, luciferin-H conversion; stronger effect = higher value; factor 1 = untreated enzyme, 0 = blocked | 96,000 compounds, 1.4% hits | Cytochrome P450 2C9 (Homo sapiens), P11712 | activation factor at 5 µM | AID 1024, 2008;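 active = activation factor of 2 or more for CYP2C9 at a 5 µM dose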
Target sequence (P11712 whole entry, looked up): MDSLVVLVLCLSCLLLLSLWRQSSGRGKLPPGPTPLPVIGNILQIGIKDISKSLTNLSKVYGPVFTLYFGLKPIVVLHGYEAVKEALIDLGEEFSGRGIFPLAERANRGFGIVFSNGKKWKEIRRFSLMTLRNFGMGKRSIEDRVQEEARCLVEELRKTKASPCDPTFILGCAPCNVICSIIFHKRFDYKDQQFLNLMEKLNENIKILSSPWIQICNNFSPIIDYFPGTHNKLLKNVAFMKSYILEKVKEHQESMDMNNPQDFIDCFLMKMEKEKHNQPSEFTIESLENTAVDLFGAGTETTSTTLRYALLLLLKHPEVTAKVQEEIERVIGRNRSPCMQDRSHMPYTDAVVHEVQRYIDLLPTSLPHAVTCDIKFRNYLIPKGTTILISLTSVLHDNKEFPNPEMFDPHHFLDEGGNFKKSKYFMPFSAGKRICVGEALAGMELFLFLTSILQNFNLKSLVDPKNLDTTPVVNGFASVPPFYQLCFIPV
Mac1 fbg inh = inhibitors of CD11b/CD18 adhesion to fibrinogen, primary screen, K562 cells, luminescence. Integrin beta-2 (Homo sapiens) + Integrin alpha-M (Homo sapiens), P05107+P11215. ATPlite luminescence; Mn2+ added to activate the integrin. inhibition, % at 10 µM. 93,000 compounds, 0.54% hits;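 active = primary inhibition of 50% or more at 10 µM, then 40% or more on retest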
CYP2C9 inh = blockers of cytochrome P450 2C9 activity – biochemical, luminescence, ADME assay, primary screen; P11712; CYP2C9 Supersomes, luciferin-H conversion; inhibition, % at 5 µM; 96,000 compounds, 20% hits; AID 777, 2007;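 active = blocking of liver enzyme CYP2C9 beyond about 50% at 5 µM, limit read from the data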
CYP2C19 inhib = blockers of cytochrome P450 2C19 activity – biochemical, luminescence, ADME assay, primary screen; 96,000 compounds, 21% hits; inhibition, % at 5 µM; P33261; CYP2C19 Supersomes, luciferin-H EGE luminescence, 30 min;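 active = CYP2C19 inhibition above a set limit at 5 µM in the primary screen, cut at about 50% in these data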
Mac1 fbg enh = enhancers of CD11b/CD18 adhesion to fibrinogen, primary screen, K562 cells, luminescence; 93,000 compounds, 0.07% hits; AID 1499, 2009; activation, % at 10 µM; Integrin beta-2 (Homo sapiens) + Integrin alpha-M (Homo sapiens), P05107+P11215; ATPlite luminescence;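 active = 10 µM primary screen giving 50% or more activity, confirmed by 40% or more on retest at that dose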
Of the large screens only hits and unclear results are named; the others gave an inactive call.

Cc1csc(NC(=O)CSCC(=O)Nc2ccccc2)n1	CYP2C9 inh 57.4
CC(C)Nc1nc2n(c(=O)n1)CCN2C(C)C	none
Cc1noc(/C=C/N(C)C)c1S(=O)(=O)N1CCCC(C(=O)NCc2ccccc2Cl)C1 (configuration not stated)	CYP2C9 inh 78
CCN=C(NCC)SC1CC(=O)N(c2ccc(OC)cc2)C1=O (configuration not stated)	CYP2C19 inhib 70
CCC(Sc1ncnc2sc(C)c(C)c12)C(=O)OC (configuration not stated)	CYP2C9 inh 93, CYP2C19 inhib 65
CCNc1nc(Oc2ccc(=O)[nH]n2)nc(N2CCOCC2)n1	none
CCOC(=O)c1c(N)nn(C(=O)C(C)(C)C)c1-c1ccccc1	none
Cn1ccnc1SCC(=O)Nc1cc(C(F)(F)F)ccc1N1CCOCC1	none
COc1ccc(-c2nnc(SCC(=O)c3[nH]c(C)c(C(C)=O)c3C)o2)cc1	CYP2C19 inhib 63
CSC(=NC1CCCCC1)NS(=O)(=O)c1ccccc1	CYP2C19 inhib 79.7
Cn1c(C2=C(O)CN(c3ccc4c(c3)OCCO4)C2=N)nc2ccccc21	none
Cc1ccccc1S(=O)(=O)Oc1ccccc1C(=O)Oc1ccccc1	CYP2C9 inh 50.3 (no result: Mac1 fbg inh, Mac1 fbg enh)
CCN(CCNC(=O)C1CCCN(Cc2nc(-c3ccc(OC)cc3)oc2C)C1)c1ccccc1 (configuration not stated)	CYP2C9 inh 61, CYP2C19 inhib 55
CC(C)COc1ccc(CNC(=S)N/N=C/c2ccc([N+](=O)[O-])cc2)cc1	CYP2C9 inh 80.0
Cc1[nH]c(=O)[nH]c(=O)c1S(=O)(=O)N1CCCC(C(=O)NCc2ccco2)C1 (configuration not stated)	CYP2C9 inh 97, CYP2C19 inhib 74
Cc1ccc(S(=O)(=O)N=C2SCCCS2)cc1	CYP2C9 act 2
CCOC(=O)c1cc(-c2nnc(-c3ccc(Oc4ccccc4)cc3)o2)c(C)nc1C	CYP2C9 inh 63
CCCOc1ccc(CNC(=O)Cn2c(=O)oc3ccccc32)cc1	none
CCn1c(=O)cc(OCC(=O)NCc2cccnc2)c2ccccc21	none
COc1cnc(-c2ccccn2)nc1Sc1cccc(Cl)c1	none (no result: Mac1 fbg inh, Mac1 fbg enh)
CC(=O)NCC1=C(NC(C)=O)C2CC1C(C)(C)C2C (configuration not stated)	none
N#C/C(=C\c1cn(-c2ccccc2)nc1-c1cccnc1)c1nnc2n1CCCCC2	CYP2C9 inh 93, CYP2C19 inhib 59
COc1ccc(-n2c(C)c(C(C)=O)c3cc(O)ccc32)cc1	CYP2C9 inh 61.3, CYP2C19 inhib 89.7
CSc1ccccc1NC(=O)CN(C1CCCCC1)S(C)(=O)=O	CYP2C9 inh 90, CYP2C19 inhib 93
CCOC(=O)Cc1c(C)nc2c(-c3ccc(Cl)cc3)c[nH]n2c1=O	CYP2C9 inh 66.6
COc1ccc(-c2cc(C(=O)NCCN3CCOCC3)c3ccccc3n2)cc1	CYP2C9 inh 52
c1cc2c(cc1Cn1cnnn1)OCO2	CYP2C9 inh 56
O=C(NC1CCCC1)C(Cc1ccccc1)n1cccc1 (configuration not stated)	none
O=C1CC(N2CCN(c3ccc(F)cc3)CC2)C(=O)N1Cc1cccs1 (configuration not stated)	none
Cc1nc2ccccc2nc1CSc1nnc(N)s1	CYP2C19 inhib 53.7
Cc1cccc(-n2ccnc2SCC(=O)N2CCCc3ccccc32)c1C	none (no result: CYP2C19 act, CYP2C9 act, CYP2C9 inh, CYP2C19 inhib)
CCCC(=O)Nc1ccc(-c2nc3cc(C)c(C)cc3o2)cc1	none
CC1(C)CC(=O)C(C=Nc2ccc3[nH]ncc3c2)=C(O)C1	CYP2C19 inhib 100
CCOC(=O)c1ccccc1NC(=O)c1cccc2c1C(=O)N(C1CCN(C(=O)OCC)CC1)C2	CYP2C9 inh 96.5
COCCOC(=O)C1=C(N)OC2=C(C(=O)CCC2)C1c1cccnc1 (configuration not stated)	CYP2C19 inhib 61
CN(C)/C=C(\C=N\OCc1ccc(Cl)cc1Cl)C(=O)Nc1ccc(Cl)c(Cl)c1	none
CC(C)NC(=O)c1onc(CSc2ccc(F)cc2)c1C(=O)O	none (no result: Mac1 fbg inh, Mac1 fbg enh)
CCC1(C)NC(=O)N(CC(=O)N2N=C(c3ccccc3)CC2c2ccc(OC)cc2)C1=O (configuration not stated)	none (no result: CYP2C19 act, CYP2C9 act, CYP2C9 inh, CYP2C19 inhib)
O=C(O)C(CCCCN1C(=O)c2ccccc2C1=O)N1C(=O)c2ccccc2C1=O (configuration not stated)	none
Cc1ccc(N(CC(=O)Nc2ccc(F)cc2)S(=O)(=O)N2CCCC2)cc1	CYP2C9 inh 62.1
Cc1c(N2C(=O)c3ccccc3C2=O)c(=O)n(-c2ccccc2)n1C	none
COc1ccc(CNc2nc3c(c(C(F)(F)F)n2)CCCCC3)cc1	CYP2C9 inh 53.1
O=C(NCCCn1ccnc1)c1cc2c(s1)CCCCC2	CYP2C9 inh 72.7, CYP2C19 inhib 93.1
O=C(Cc1ccc(Br)cc1)OCC(=O)c1ccc2c(c1)OCCO2	none (no result: Mac1 fbg inh, Mac1 fbg enh)
CC(C)c1ccc(N(CC(=O)Nc2ccc(S(=O)(=O)N3CCOCC3)cc2)S(C)(=O)=O)cc1	CYP2C9 inh 90.1, CYP2C19 inhib 72.8
CCNc1nc2c(c(=O)[nH]c(=O)n2C)n1Cc1ccc(F)cc1	none
Cc1cccc(NCc2ccccc2O)c1	CYP2C9 inh 51, CYP2C19 inhib 92
Cc1cc(NS(=O)(=O)c2ccc(NC(=O)CSc3nnc(-c4ccco4)n3N)cc2)nc(C)n1	none (no result: CYP2C19 act, CYP2C9 act, CYP2C9 inh, CYP2C19 inhib)
CC(C)NS(=O)(=O)c1ccc(OCC(=O)NCC2CCCO2)c(Cl)c1 (configuration not stated)	CYP2C9 inh 66, CYP2C19 inhib 67
COc1ccc(S(=O)(=O)N2CCCC2C(=O)Nc2nnc(-c3cccnc3)s2)cc1 (configuration not stated)	CYP2C19 inhib 98.9
COc1ccccc1CNC(=O)C1CC(=O)N(c2ccc(C)c(C)c2)C1 (configuration not stated)	CYP2C9 act 2.5, CYP2C19 inhib 57.9
CC(C)CO/C(=N/S(=O)(=O)c1ccccc1)c1ccccc1	CYP2C9 inh 78.5, CYP2C19 inhib 76.3
Cc1ccccc1C(=O)N1CCCN(C(=O)c2ccccc2C)CC1	CYP2C19 inhib 58
Fc1cccc(-c2cc3nc4c(c(NCc5ccco5)n3n2)CCCC4)c1	none
OCCN(CCO)Cc1ccc(Br)cc1	none
O=C(O)CN=C(NS(=O)(=O)c1ccccc1)c1ccccc1	none
COc1cc2c(cc1OC)-c1cc(Nc3ccc4c(c3)OCCO4)nc(=O)n1CC2	CYP2C9 inh 66.9 (no result: Mac1 fbg inh, Mac1 fbg enh)
CCC(C)(C)n1nnnc1C(c1ccc(C)cc1)N1CCN(Cc2cccnc2)CC1 (configuration not stated)	none
COC(=O)c1ccc(NC(=O)CSc2nnc(C(C)NC(=O)c3ccccc3Cl)n2C)cc1 (configuration not stated)	none (no result: Mac1 fbg inh, Mac1 fbg enh)
Cc1ccc(-n2ncc3c(NCCCn4ccnc4)ncnc32)c(C)c1	CYP2C9 inh 79.5, CYP2C19 inhib 72.7
